This is an account of results in PubChem BioAssay (Tox21).

Molecules are shown by their SMILES. Records with an inconclusive call do not appear. Unmarked numbers belong to inactive results. Activity calls are given as the source filed them. Calls come from the whole dose curve.
% is set by controls: 0 for no effect and ±100 for the full control effect; potency is the fitted concentration of half-maximal effect.

Chain of Beta-2 adrenergic receptor (Homo sapiens) (P07550 whole entry, looked up): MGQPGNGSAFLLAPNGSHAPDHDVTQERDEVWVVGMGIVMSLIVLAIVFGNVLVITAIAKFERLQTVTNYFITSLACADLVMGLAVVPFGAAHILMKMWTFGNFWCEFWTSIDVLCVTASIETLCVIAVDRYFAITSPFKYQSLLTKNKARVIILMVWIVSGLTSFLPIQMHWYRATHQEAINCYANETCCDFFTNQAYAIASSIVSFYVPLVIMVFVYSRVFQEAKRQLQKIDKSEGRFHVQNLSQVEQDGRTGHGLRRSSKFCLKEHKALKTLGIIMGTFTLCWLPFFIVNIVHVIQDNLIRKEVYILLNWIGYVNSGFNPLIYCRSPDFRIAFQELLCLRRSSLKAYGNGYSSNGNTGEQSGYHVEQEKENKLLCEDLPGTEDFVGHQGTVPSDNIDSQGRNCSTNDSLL

The target of this experiment is Beta-2 adrenergic receptor (Homo sapiens) (UniProt P07550). Nature of the experiment: Adrenergic beta2 receptor (ADRB2) small molecule antagonists, cell-based qHTS assay (AID 1963592). Note: nearly all actives have a fitted effect of over 50% in size. The conditions noted are these: CHO-ADRB2 cells, isoproterenol-stimulated cAMP HTRF ratio, 0.5 h; series mostly up to 92.4 µM; activity change, negative = inhibition: at the top concentration. An excerpt:
U.S. Tox21 Program National Center for Advancing Translational Sciences [NCATS] Division of Preclinical Innovation [DPI] U.S. Environmental Protection Agency [EPA] National Institutes of Environmental Health Sciences [NIEHS] National Toxicology Program [NTP] U.S. Food and Drug Administration [FDA] Tox21 Assay Overview: Beta adrenergic receptors (Beta-ARs) belong to the G-protein coupled receptor (GPCR) superfamily, includes three subtypes - beta1, beta2, and beta3. Beta1-AR is the predominant receptor subtype expressed in the heart, and beta2-AR is expressed in the kidney, lung, blood vessel and in the heart, and beta3 is found in the adipocytes. Beta1 and 2 ARs couple to Gs protein and elevate cyclic adenosine mono phosphate (cAMP), which activates protein kinase A and leads to the downstream signaling responsible for the physiological actions. Beta-AR agonists or antagonists are the most prescribed therapeutic agents for heart failure and asthma, and these were one of the first target receptors for the rational drug design. Tox21 10K compound library was screened using the cAMP-Gs dynamic assay (Cisbio Bioassays, Shelton, CT) to identify agonists/antagonists of the Gs-coupled human adrenergic, beta2 receptor (ADRB2) in the CHO-ADRB2 cell line (Codex BioSolutions, Inc. Gaithersburg, MD), which stably over-expresses ADRB2. The principle of cAMP-Gs dynamic assay is based on HTRF technology, which facilitates the fluorescence resonance energy transfer (FRET) between donor Europium cryptate and acceptor d2-labeled cAMP. The cAMP generated within cells competes with the red acceptor, d2-labled cAMP, for binding to the monoclonal anti-cAMP-cryptate (Europium donor). An increase in intracellular cAMP leads to the disruption of FRET signal, and the signal is inversely proportional to the cAMP concentration. Propranolol HCl (Sigma-Aldrich, St. Louis, MO) was used as a positive control in the screening.
Tox21 Assay Protocol Summary: CHO-ADRB2 cells were dispensed at 1,000/well in 4uL assay medium into white/solid 1536-well plates (Greiner Bio-One North America Inc., Monroe, NC) using a Multidrop Combi dispenser (ThermoFisher Scientific, Waltham, MA). The assay plates were incubated at 37C and 5% CO2 for an overnight (18-20hr). Then positive control and test compounds dissolved in DMSO were transferred to the assay plates at 23nL using a Pintool station (Wako, San Diego, CA). Following the compound and positive control transfer, 1uL agonist-stimulation mix containing 1nM Isoproterenol HCl, 100uM IBMX and 25uM Ro-20-1724 was added to each well of the assay plates using BioRAPTR Flying Reagent Dispenser (FRD, Beckman Coulter, Brea, CA). The assay plates were incubated at room temperature for 0.5hr. Then 2.5ul each d2-labled cAMP and anti-cAMP-cryptate solutions were added separately to each well of the assay plates using an FRD and the assay plates were incubated at room temperature for 1hr. The fluorescence signal was measured at two different wavelengths (665nm and 615nm) using an Envision plate reader (Perkin Elmer, Shelton, CT). Data were expressed as the ratio of 665 nm/615 nm.
Take `Cc1cnc2c(C(=O)O)c(Cl)ccc2c1`: the “activity change, negative = inhibition” value is -3.45%.

`C=CCOC(=O)c1ccccc1N`: the “activity change, negative = inhibition” value was -4.29%.

As to `CNC(=O)Oc1cc(C)c(SC)c(C)c1`, the “activity change, negative = inhibition” value is 4.36%.

As for `O=C(O)CCCCCCNC1c2ccccc2CCc2ccccc21`, the “activity change, negative = inhibition” value was -0.51% [at 42.5 µM].

As for `Clc1c(Cl)c(Cl)c(Cl)c(Cl)c1Cl`, the activity change, negative = inhibition is -5.22% [at 8.39 µM].

On to `CCCN(CCCl)c1c([N+](=O)[O-])cc(C(F)(F)F)cc1[N+](=O)[O-]`, for which the “activity change, negative = inhibition” value is 1.6%.

On to `Clc1ccc(Oc2ccccc2)cc1`, for which the “activity change, negative = inhibition” value was 7.34%.

Take `O=[N+]([O-])c1cccc2cccnc12`: the “activity change, negative = inhibition” value was 2.13%.

With `Cc1cc(C)c(C2=C(OC(=O)CC(C)(C)C)C3(CCCC3)OC2=O)c(C)c1`, the “activity change, negative = inhibition” value was -7.31%.

For `Clc1ccc2ccccc2c1`, the “activity change, negative = inhibition” value was 8.57%.

Consider `O=S1(=O)OCCO1`, for which the “activity change, negative = inhibition” value was -6.49%.

As for `Cc1cc2c3c(c1)C(c1ccccc1)=N[C@@H](NC(=O)c1ccncc1)C(=O)N3CC2`, the “activity change, negative = inhibition” value was -26.9%.

With `CCN[C@@H](C)Cc1ccccc1`, the “activity change, negative = inhibition” value was -7.67%.

For the compound `CNC(C)Cc1ccccc1OC` (stereo not given), the “activity change, negative = inhibition” value was -4.28% [at 42.5 µM].

Turning to `O=C(Cl)c1ccc(Cl)cc1`, the “activity change, negative = inhibition” value was 0.371%.

In the case of `CCOP(=S)(OCC)Oc1ccc(Cl)cc1Cl`, the “activity change, negative = inhibition” value is -1.73%.

For the compound `CCCOC(=O)Cc1ccc(OCC(=O)N(CC)CC)c(OC)c1`, the “activity change, negative = inhibition” value is -5.73% [at 42.5 µM].

Consider `O=[N+]([O-])[O-].[Tl+]`, for which the “activity change, negative = inhibition” value is 0.694%.

As for `CC(=O)c1cc(C(C)(C)C)cc2c1CCC2(C)C`, the “activity change, negative = inhibition” value is -2.23%.

In the case of `Cc1ncc(C[n+]2csc(CCO)c2C)c(N)n1`, the “activity change, negative = inhibition” value is -0.425%.

Take `NC1CCC(CC2CCC(N)CC2)CC1` (stereo not given): the “activity change, negative = inhibition” value is 9.7%.

Regarding `N#CCCl`, the “activity change, negative = inhibition” value is -15.7%.

Turning to `NC(=O)CS(=O)C(c1ccccc1)c1ccccc1` (stereo not given), the “activity change, negative = inhibition” value was 10.8% [at 42.5 µM].

With `Nc1n[nH]c(N)n1`, the “activity change, negative = inhibition” value was 4.19%.

`O=C(O)CBr`: the “activity change, negative = inhibition” value was -8.89%.

Consider `O=S(=O)(Cl)c1ccccc1`, for which the “activity change, negative = inhibition” value was 0.28%.

For the compound `CC(C)C1CCC(Cc2ccc(Cl)cc2)C1(O)Cn1cncn1` (stereo not given), the Potency was 30.3 µM (active).

Consider `CC(C)(COCC1CO1)COCC1CO1` (stereo not given), for which the “activity change, negative = inhibition” value was 1.41%.

`ClC(Cl)C(Cl)Cl`: the “activity change, negative = inhibition” value is 2.34%.

With `Nc1ccc([N+](=O)[O-])cc1[N+](=O)[O-]`, the “activity change, negative = inhibition” value was -0.977%.

`ClC(Cl)=C(Cl)Cl`: the “activity change, negative = inhibition” value was 1.25%.

For the compound `c1csc(-c2ccc(-c3cccs3)s2)c1`, the “activity change, negative = inhibition” value was -10.7%.

As for `CCCCN(CCCC)C(=S)S`, the “activity change, negative = inhibition” value is 4.51%.

Regarding `CC1CCC(C(C)C)C(OC(=O)c2ccccc2N)C1` (stereo not given), the “activity change, negative = inhibition” value is 1.49%.

With `c1coc(-c2nc3ccccc3[nH]2)c1`, the “activity change, negative = inhibition” value is -4.89%.

Take `O=NN(CCO)CCO`: the “activity change, negative = inhibition” value was -6.74%.

With `C[C@]12CC[C@@H](O)C[C@@H]1CC[C@@H]1[C@@H]2CC[C@]2(C)C(=O)CC[C@@H]12`, the “activity change, negative = inhibition” value was 0.418%.

For the compound `O=C(N[C@@H]1N=C(c2ccccc2F)c2cccc3c2N(CC3)C1=O)c1cc2ccccc2[nH]1`, the “activity change, negative = inhibition” value was -12.2% [at 42.5 µM].

As to `CCC1(c2ccccc2)C(=O)N(COC)C(=O)N(COC)C1=O`, the “activity change, negative = inhibition” value was 5.43% [at 42.5 µM].

As to `CCOP(=S)(OCC)OC(Cl)C(Cl)(Cl)Cl` (stereo not given), the “activity change, negative = inhibition” value is -11.5%.
